Experimental findings from PubChem BioAssay (Tox21) are described below.

A short description of experiment [1]: qHTS assay for small molecules that induce genotoxicity in human embryonic kidney cells expressing luciferase-tagged ATAD5 (AID 651632). Also: nearly all actives have a fitted effect of over 15% in size. Also: potency is read from the fitted curve at half-maximal effect. In a few lines: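 Increased luciferase signal from ATAD5-tagged reporter cells indicates DNA-damage-driven ATAD5 induction. HEK293T cells are treated for 16 hr at 37C before detection with Amplite.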
A general note: Quantitative high-throughput screening tests each substance at several concentrations.

Experiment [2] can be described thus: qHTS assay for small molecules that induce genotoxicity in human embryonic kidney cells expressing luciferase-tagged ATAD5 - cell viability (AID 651634; calls by dose curve; also: nearly all actives have a fitted effect of over 25% in size; also: potency is read from the fitted curve at half-maximal effect). An outline of the steps:
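Cytotoxicity counterscreen in HEK293T cells bearing an ATAD5-luciferase reporter: live-cell protease activity measured by CellTiter-Fluor fluorescence after 15.5 hr compound exposure.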

Experiment [3] can be described thus: qHTS assay for small molecule disruptors of the mitochondrial membrane potential - cell viability (AID 720634; calls by dose curve; also: nearly all actives have a fitted effect of over 20% in size; also: potency is read from the fitted curve at half-maximal effect). An outline of the steps:
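After overnight attachment at 37 C, HepG2 cells received compound or DMSO vehicle for 1 hr. Viability is then taken from ATP-driven luminescence following a 30 min room-temperature CellTiter-Glo step.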

A short description of experiment [4]: qHTS assay for small molecule disruptors of the mitochondrial membrane potential (AID 720635). Also: potency is read from the fitted curve at half-maximal effect. An outline of the steps: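 Mitochondrial membrane potential tracked with Mito-MPS dye, red aggregates (ex 540/em 590 nm) against green monomers (ex 490/em 535 nm). Compound treatment 1 hr at 37C, dye 30 min in HepG2.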
Experiment [5] can be described thus: qHTS assay to test for compound auto fluorescence at 590 nm (red) in HepG2 cells (AID 720674). In a few lines: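 We screened compounds on adherent HepG2 cells, incubating them for an hour at 37 C in 5% CO2 before reading emission at 590 nm under 540 nm excitation; values reflect equivalence to Rose Bengal sodium fluorescence.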
Experiment [6] in a line: qHTS assay to test for compound auto fluorescence at 535 nm (green) in HepG2 cells (AID 720675).
Experiment [7] is described as follows: qHTS assay to test for compound auto fluorescence at 460 nm (blue) in HEK293 cells (AID 720678). Also: potency is read from the fitted curve at half-maximal effect. In a few lines:
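HEK293 cells (2,000 per well, medium with 10% dialyzed FBS) attached for 4-5 hr at 37C, then received compound and stood overnight at 37C, 5% CO2. Blue fluorescence was read at Ex/Em 405/460 nm and expressed relative to triamterene.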

The nature of experiment [8]: qHTS assay to test for compound auto fluorescence at 590 nm (red) in HEK293 cells (AID 720679). In a few lines:
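HEK293 cells (2,000/well, medium with 10% dialyzed FBS) attached for 4-5 hr at 37C, received 23 nL compound and were incubated overnight at 37C, 5% CO2. Red fluorescence was then read at 540/590nm Ex/Em, referenced to Rose Bengal sodium.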

Experiment [9] can be described thus: qHTS assay for small molecule agonists of the p53 signaling pathway - cell viability (AID 651633; calls by dose curve; also: nearly all actives have a fitted effect of over 30% in size; also: potency is read from the fitted curve at half-maximal effect). In a few lines: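 Viability counter-read: CellTiter-Glo luminescence (30 min, room temperature) in the same p53RE-bla plates. These plates had been exposed to compounds for 16 h at 37 C.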

Values joined by “and” are separate entries in the source; they are usually repeats but may differ in a detail not shown here. Equal entries are not always repeated. Values without a mark were called inactive. Records with an inconclusive call do not appear. Active and inactive are the calls of the source. Unless noted, calls follow the shape of the dose curve; as a rule, active = well fitted curve in the direction sought with a large enough effect in the repeat runs; inconclusive = weak or mixed curves; inactive = no such curve, though single readings can be large; an effect the other way counts as inactive or inconclusive.
% is scaled to controls: 0 for no effect and ±100 for the full control effect; tags tell the direction and shape of the fitted curve or compound fluorescence and quenching.

In the case of `COc1ccc(OC)c(CC(C)N)c1` (centres undefined), the Potency result in [1], in experiment [2], in experiment [3], in experiment [4] and in [7] was “inactive” each time. The outcome in [5], in experiment [6] and in experiment [8] was inactive.
For the compound `Nc1ccc(Cc2ccc(N)c(Cl)c2)cc1Cl`, the Potency entry in experiment [1], in experiment [2] and in [7] was “inactive” throughout. Moreover, the Potency in experiment [4] was 59.1 µM (active). In addition, the compound was called inactive in [5], in experiment [6] and in [8].
With `CC(C)(O)c1cnn2c(-c3ccc(F)c(-c4c(F)cccc4C#N)c3)cnc2n1`, the Potency result in experiment [1], in experiment [9], in experiment [2] and in experiment [7] was “inactive” throughout. Besides, in [4], the Potency is 19.3 µM (active). Moreover, the outcome in [5], in [6] and in [8] was inactive.
Consider `S=C(SSC(=S)N1CCCCC1)N1CCCCC1`, for which, in experiment [1], the Potency was 29.8 µM (active). The Potency result in experiment [2], in experiment [3], in experiment [4] and in experiment [7] was “inactive” throughout. Further, the outcome in [5], in [6] and in experiment [8] was inactive.
`ClC1=C(Cl)[C@]2(Cl)[C@@H]3[C@@H]4C[C@@H]([C@H]5O[C@@H]45)[C@@H]3[C@@]1(Cl)C2(Cl)Cl`: the Potency result in [1], in [2] and in experiment [7] was “inactive” in each case. In addition, the Potency was 30.6 µM (active) in experiment [9] and 19.3 µM (active) in experiment [4]. In addition, the outcome in [5], in experiment [6] and in [8] was inactive.
As to `Oc1ccc2ccc3cccc4ccc1c2c34`, the Potency result in experiment [1], in experiment [9] and in experiment [2] was “inactive” in each case. In addition, the Potency in experiment [4] is 2.73 µM (active); in experiment [7] it was 35.5 µM [fluorescent] (active). Further, the outcome in [5], in experiment [6] and in [8] was inactive.
`ClCc1ccc(Cl)cc1Cl`: the Potency entry in [1], in experiment [9], in experiment [3] and in [7] was “inactive” in each case. Moreover, the call in experiment [5], in [6] and in experiment [8] was inactive.
On to `CCc1nn(C)c(C(=O)NCc2ccc(C(C)(C)C)cc2)c1Cl`, for which the Potency entry in [1], in [2] and in experiment [7] was “inactive” throughout. Besides, the Potency was 12.2 µM (active) in experiment [3] and 15.4 µM (active) in experiment [4]. The outcome in experiment [5], in experiment [6] and in experiment [8] was inactive.
As to `CC(C)N1C(=O)N(c2ccccc2)CSC1=NC(C)(C)C`, the Potency entry in [1], in experiment [2] and in experiment [7] was “inactive” in each case. Further, the Potency in [3] was 15.4 µM (active); in experiment [4] it was 38.6 µM (active). Further, the outcome in [5], in [6] and in experiment [8] was inactive.
For `Clc1ccc(CSC(Cn2ccnc2)c2ccc(Cl)cc2Cl)cc1` (centres undefined), the Potency entry in experiment [1], in experiment [2] and in [3] was “inactive” throughout. Besides, the fluorescence, relative to Rose Bengal in experiment [5] was -0.0239% [at 18.6 µM]. In addition, in experiment [6], the fluorescence, % of fluorescein control was -0.0068% [at 18.6 µM]. In addition, the fluorescence, % of triamterene in experiment [7] is -0.071% [at 18.6 µM]. Also, the fluorescence, % of fluorescent control in experiment [8] was 0.517% [at 18.6 µM].
For `CCCCCCCCCCCCCCCC[N+](C)(C)C`, the Potency entry in experiment [1], in experiment [2], in experiment [3] and in experiment [7] was “inactive” throughout. Moreover, the Potency in experiment [4] is 13.3 µM (active) and 10.5 µM (active) and 27.3 µM (active). The compound was classed as inactive in experiment [5], in experiment [6] and in experiment [8].
For `O=C(CCl)Nc1ccccc1`, the Potency entry in [1], in experiment [3] and in experiment [7] was “inactive” each time. In [2], the Potency was 48.6 µM (active). Moreover, the call in experiment [5], in experiment [6] and in experiment [8] was inactive.
As for `Cc1cc(C)c(C2=C(OC(=O)CC(C)(C)C)C3(CCCC3)OC2=O)c(C)c1`, the Potency entry in experiment [1], in [9], in experiment [2] and in experiment [7] was “inactive” throughout. Moreover, the Potency in experiment [4] is 12.8 µM (active). The compound was called inactive in experiment [5], in [6] and in experiment [8].
`Cc1cc(N=Nc2ccccc2C)ccc1N`: the Potency is 6.11 µM (active) and 6.86 µM (active) in [1]; 48.6 µM (active) in [2]; 19.3 µM (active) and 15.4 µM (active) in [3]; 15.4 µM (active) and 30.6 µM (active) in [4]. The outcome in experiment [5], in [6] and in experiment [8] was inactive. In [7], the Potency entry is “inactive”.
For the compound `Clc1ccc(CCC(Cn2ccnc2)Sc2c(Cl)cccc2Cl)cc1` (centres undefined), the Potency entry in [1], in experiment [2] and in experiment [3] was “inactive” throughout. For the same compound, in experiment [5], the fluorescence, relative to Rose Bengal was -0.283% [at 18.6 µM]. Besides, the fluorescence, % of fluorescein control in experiment [6] is -0.0029% [at 18.6 µM]. The fluorescence, % of triamterene in [7] was 0.0582% [at 18.6 µM]. Also, the fluorescence, % of fluorescent control in [8] was 0.0698% [at 18.6 µM].
As to `Fc1cccc(Cl)c1CCl`, the Potency entry in [1], in experiment [2], in experiment [3] and in [7] was “inactive” each time. The outcome in experiment [5], in experiment [6] and in experiment [8] was inactive.
On to `CC1(C)CN=C(NN=C(/C=C/c2ccc(C(F)(F)F)cc2)/C=C/c2ccc(C(F)(F)F)cc2)NC1`, for which the Potency entry in experiment [1] and in [7] was “inactive” each time. The Potency was 27.3 µM (active) in [9], 48.6 µM (active) in experiment [2] and 17.2 µM (active) in [4]. Further, the compound was called inactive in experiment [5], in experiment [6] and in experiment [8].
On to `CC1(C)[C@H](C(=O)O[C@H](C#N)c2cccc(Oc3ccccc3)c2)[C@@H]1/C=C(\Cl)C(F)(F)F`, for which the Potency result in [1], in [9], in experiment [2] and in experiment [7] was “inactive” in each case. For the same compound, the Potency in experiment [4] was 25.3 µM (active). Moreover, the call in [5], in [6] and in experiment [8] was inactive.
With `Oc1c(Cl)c(Cl)cc(Cl)c1Cl`, the Potency result in experiment [1], in [9], in experiment [3] and in [7] was “inactive” in each case. Also, the Potency in [4] was 5.3 µM (active). In addition, the call in experiment [5], in [6] and in experiment [8] was inactive.
On to `Oc1c(Br)c(Br)c(Br)c(Br)c1Br`, for which the Potency result in [1], in experiment [3] and in [7] was “inactive” in each case. The Potency was 17.3 µM (active) in experiment [9] and 2.45 µM (active) in experiment [4]. For the same compound, the compound was classed as inactive in experiment [5], in experiment [6] and in [8].
